Assay results published in ChEMBL document CHEMBL1157539, “Thousands of chemical starting points for antimalarial lead identification” (Nature, 2010).

Test system: Plasmodium falciparum
Assay: GSK_TCMDC: Inhibition of Plasmodium falciparum 3D7 in whole red blood cells, using parasite LDH activity as an index of growth. Test compounds present at 2uM
Format: functional

Structure (SMILES)	Inhibition [%]
CCCCCCNC(=O)C1Cc2c([nH]c3ccc(Br)cc23)C2(CCN(CCc3ccccc3)CC2)N1 (stereo not drawn)	100
O=C(Nc1ccc(CN2CCCCC2)cc1)c1ccc(COc2ccc([N+](=O)[O-])cc2)o1	86
O=C(Nc1nc(-c2ccccn2)cc2ccccc12)c1cccc(Cl)c1	96
CCC(C)c1ccc(NC(=O)Nc2ccc(Cn3ncc(N4CCCNCC4)c(Cl)c3=O)cc2)cc1.O=C(O)C(F)(F)F (stereo not drawn)	83

Test system: Plasmodium falciparum
Assay: GSK_TCMDC: Inhibition of Plasmodium falciparum Dd2 in whole red blood cells, using parasite LDH activity as an index of growth. Test compounds present at 2uM
Format: functional

Structure (SMILES)	Inhibition [%]
Cc1ccccc1N1CCN(c2ccc(C(=O)NC(C)C)cn2)CC1.O=C(O)C(F)(F)F	91
COc1ccc(-c2ccc(NC(=O)c3ccc(Cl)cc3)cc2)cc1CN(C)CCN(C)C.O=C(O)C(F)(F)F	61
CN1CCN(c2cccc(-c3nnc(-c4ccc(OCC(=O)NCc5cccc(C(F)(F)F)c5)c([N+](=O)[O-])c4)o3)c2)CC1	72
O=C(c1cncc(-c2ccccc2)c1)N(Cc1cncn1Cc1ccccc1F)CC1CC1	0
Cc1cc(NC(=O)NCCN2CCC(NS(=O)(=O)c3cccc(Br)c3)C2)c2ccccc2n1.O=C(O)C(F)(F)F (stereo not drawn)	58
COc1cc(CNCCCCCCNCc2cc(OC)c3ccccc3c2OC)c(OC)c2ccccc12.CS(=O)(=O)O	40
CCc1cn(C)c2c(N3CCCC3=O)cc(C(=O)N[C@@H](Cc3ccccc3)[C@H](O)CNC3CCCCC3)cc12	98
Cc1cccc2nc(-c3cccc(-c4cccc(NC(=O)Cc5c[nH]cn5)c4)c3)[nH]c12	100
Nc1nc(N)c2c(ccn2Cc2cc3c(cc2Cl)OCO3)n1	11
Br.NCC(=O)NC12CC3CC(CC(C3)C1)C2	0
O=C(Nc1ccc(-c2nc3ccccc3[nH]2)cc1)c1ccc(Cl)s1	34
COc1cc(Nc2nccc(N3CCC(NC(=O)Nc4cccc(C(C)=O)c4)C3)n2)cc(OC)c1OC (stereo not drawn)	34
CC(=O)N1CCN(c2ccc(NC(=O)c3oc(-c4ccccc4)nc3C(F)(F)F)cn2)CC1	93
O=C(Nc1ccc(Cl)cc1)c1cc(Cl)ccc1NC(=O)C1CCc2ccccc2O1 (stereo not drawn)	63
CCCCNCc1ccc(-c2nc(CN(Cc3ccc(Cl)c(Cl)c3)C(=O)CN(C)C)cs2)cc1.O=C(O)C(F)(F)F	51
Cc1ccoc1C(=O)Nc1cccc(-c2cccc(-c3nc4cccc(C)c4[nH]3)c2)c1	79
OC(c1ccc2ccccc2c1)C1CN(CCc2ccccc2)CCC1(O)c1ccccc1 (stereo not drawn)	96
Cc1c(CCNC(=O)CCCN2CC(C)CC(C)C2)c2ccccc2n1C.Cl (stereo not drawn)	100
O=C(/C=C/c1ccc(Cl)c(Cl)c1)NCCCCCCN1CCN(C(=O)Nc2ccc(F)c(Cl)c2)CC1	2
Cc1nnsc1C(=O)Nc1ccc(-c2ccc(-c3nc4cccc(C)c4[nH]3)s2)cc1	61

Structure (SMILES)	Inhibition [%]
CCOC(=O)N[C@@H]1CN[C@@H](C#Cc2cc3c(Nc4ccc(OCc5cccc(F)c5)c(Cl)c4)ncnc3s2)C1	13
FC(F)(F)c1ccc2[nH]c(-c3cccc(-c4cccc(CNCCc5ccncc5)c4)c3)nc2c1.O=C(O)C(F)(F)F	97
CCC(C)NC(=O)Nc1ccc(-c2cccc(-c3nc4cccc(C)c4[nH]3)c2)cc1 (stereo not drawn)	83
COc1ccc(CNCc2ccc(F)cc2)cc1-c1cccc(S(=O)(=O)NCCN2CCCC2)c1.O=C(O)C(F)(F)F	54
Fc1ccc(C=NNc2nc3ccccc3[nH]2)cc1	58
CCCOc1ccc(N2C(N)=NC(N)=NC2(C)C)cc1.Cl	2
CCCc1ccc(NC(=O)c2cccc(CN3CCCN(Cc4cccc(C#N)c4)CC3)c2)cc1.O=C(O)C(F)(F)F	0
CN1CCN(Cc2cccc(-c3ccc4c(Nc5ccc(Oc6cccnc6)cc5)ccnc4c3)c2)CC1	100
COc1cc(C(=O)NC2CCN(Cc3ccccc3)CC2)ccc1-c1cc2cc(Cl)c(Cl)cc2[nH]1.O=C(O)C(F)(F)F	100
Nc1ncc(-c2ccc3ncccc3c2)c(N)n1.O=C(O)C(F)(F)F	0
FC(F)(F)c1ccc2[nH]c(-c3ccc(-c4cccc(CNCCc5cccnc5)c4)s3)nc2c1.O=C(O)C(F)(F)F	98
O=C(Nc1ccc(C(=O)OCC(c2ccccc2)c2ccccc2)cc1)N[C@@H](Cc1ccc(O)cc1)C(=O)NC1CCN(Cc2ccc(O)cc2)C1.O=C(O)C(F)(F)F (stereo partly drawn)	0
N#Cc1ccc(-c2ccc(C(=O)NCCCCN3CCC(c4cn(CCCO)c5ccccc45)CC3)cc2)cc1	56
CCCCCCCCCN1CC[C@@H](CCCc2ccnc3ccc(O)cc23)[C@@H](CC)C1.O=C(O)C(=O)O	59
Fc1ccc2[nH]cc(CCNCc3ccc(-c4cccc(-c5nc6ccccc6[nH]5)c4)cc3)c2c1.O=C(O)C(F)(F)F	99
CCCCCCNC(=O)C1Cc2c([nH]c3ccc(Br)cc23)C2(CCN(CCc3ccccc3)CC2)N1 (stereo not drawn)	94
O=C(Nc1ccc(CN2CCCCC2)cc1)c1ccc(COc2ccc([N+](=O)[O-])cc2)o1	0
O=C(Nc1nc(-c2ccccn2)cc2ccccc12)c1cccc(Cl)c1	72
CCC(C)c1ccc(NC(=O)Nc2ccc(Cn3ncc(N4CCCNCC4)c(Cl)c3=O)cc2)cc1.O=C(O)C(F)(F)F (stereo not drawn)	31
